The target of assay [1] is T1, Protein kinase C zeta type (Homo sapiens) (UniProt Q05513).
T1 sequence (whole entry): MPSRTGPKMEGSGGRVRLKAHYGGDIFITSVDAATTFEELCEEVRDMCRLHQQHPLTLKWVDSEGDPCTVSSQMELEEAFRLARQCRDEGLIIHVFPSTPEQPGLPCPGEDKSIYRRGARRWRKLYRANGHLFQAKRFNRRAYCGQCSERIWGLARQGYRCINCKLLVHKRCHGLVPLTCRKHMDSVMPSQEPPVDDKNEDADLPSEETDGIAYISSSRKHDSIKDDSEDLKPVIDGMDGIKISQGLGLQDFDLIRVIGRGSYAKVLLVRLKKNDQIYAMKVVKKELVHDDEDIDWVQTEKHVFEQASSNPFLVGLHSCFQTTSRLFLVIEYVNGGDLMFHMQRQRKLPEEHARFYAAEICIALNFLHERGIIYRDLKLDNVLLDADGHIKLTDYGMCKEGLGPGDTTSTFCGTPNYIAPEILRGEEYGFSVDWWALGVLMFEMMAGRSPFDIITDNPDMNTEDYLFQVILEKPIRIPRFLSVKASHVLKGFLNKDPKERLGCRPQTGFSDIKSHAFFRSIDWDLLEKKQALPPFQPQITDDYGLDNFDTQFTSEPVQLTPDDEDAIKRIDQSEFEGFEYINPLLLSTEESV
The settings on record: at 1 µM.

For assay [2], the target named is T2, Mitogen-activated protein kinase kinase kinase 5 (Homo sapiens) (UniProt Q99683).
T2 sequence (whole entry): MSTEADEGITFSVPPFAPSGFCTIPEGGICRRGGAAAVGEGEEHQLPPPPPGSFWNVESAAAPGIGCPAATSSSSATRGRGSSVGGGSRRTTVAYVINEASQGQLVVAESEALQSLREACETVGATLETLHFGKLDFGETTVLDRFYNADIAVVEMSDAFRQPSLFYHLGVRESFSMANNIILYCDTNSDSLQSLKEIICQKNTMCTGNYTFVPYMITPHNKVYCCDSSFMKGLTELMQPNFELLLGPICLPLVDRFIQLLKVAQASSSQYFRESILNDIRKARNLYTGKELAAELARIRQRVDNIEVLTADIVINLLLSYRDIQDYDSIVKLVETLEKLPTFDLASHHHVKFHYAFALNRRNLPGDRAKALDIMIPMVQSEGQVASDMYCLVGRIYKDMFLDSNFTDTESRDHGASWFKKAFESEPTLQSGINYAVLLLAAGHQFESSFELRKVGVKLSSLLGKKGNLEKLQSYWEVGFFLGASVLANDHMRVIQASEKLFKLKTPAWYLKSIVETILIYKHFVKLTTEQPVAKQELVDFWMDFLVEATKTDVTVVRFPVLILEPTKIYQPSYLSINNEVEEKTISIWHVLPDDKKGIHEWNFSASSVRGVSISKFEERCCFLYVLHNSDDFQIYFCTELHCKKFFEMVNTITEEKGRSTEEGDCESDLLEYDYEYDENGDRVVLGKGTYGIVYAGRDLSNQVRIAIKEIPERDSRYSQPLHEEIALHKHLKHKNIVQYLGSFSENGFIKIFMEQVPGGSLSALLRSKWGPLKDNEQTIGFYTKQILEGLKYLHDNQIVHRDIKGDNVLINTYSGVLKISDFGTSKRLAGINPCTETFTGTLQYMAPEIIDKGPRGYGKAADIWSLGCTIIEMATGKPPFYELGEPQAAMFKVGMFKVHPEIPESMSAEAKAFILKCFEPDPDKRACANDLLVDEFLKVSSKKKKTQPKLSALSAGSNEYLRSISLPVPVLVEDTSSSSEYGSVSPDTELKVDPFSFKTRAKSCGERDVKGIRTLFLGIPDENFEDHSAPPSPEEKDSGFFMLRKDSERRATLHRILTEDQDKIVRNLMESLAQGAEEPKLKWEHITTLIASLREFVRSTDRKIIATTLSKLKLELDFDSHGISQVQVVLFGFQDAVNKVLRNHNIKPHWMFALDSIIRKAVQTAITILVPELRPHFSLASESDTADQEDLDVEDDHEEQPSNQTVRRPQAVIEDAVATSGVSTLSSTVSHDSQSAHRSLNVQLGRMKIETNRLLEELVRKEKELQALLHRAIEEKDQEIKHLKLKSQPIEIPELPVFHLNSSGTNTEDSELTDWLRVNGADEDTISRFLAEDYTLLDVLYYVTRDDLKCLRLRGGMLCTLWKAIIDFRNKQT
Particulars: at 10 µM; call rule not given here.

Assay [3] deals with Tyrosine-protein kinase ABL1 (Homo sapiens) (UniProt P00519). Particulars: at 1 µM.
Chain of Tyrosine-protein kinase ABL1 (Homo sapiens) (P00519 whole entry): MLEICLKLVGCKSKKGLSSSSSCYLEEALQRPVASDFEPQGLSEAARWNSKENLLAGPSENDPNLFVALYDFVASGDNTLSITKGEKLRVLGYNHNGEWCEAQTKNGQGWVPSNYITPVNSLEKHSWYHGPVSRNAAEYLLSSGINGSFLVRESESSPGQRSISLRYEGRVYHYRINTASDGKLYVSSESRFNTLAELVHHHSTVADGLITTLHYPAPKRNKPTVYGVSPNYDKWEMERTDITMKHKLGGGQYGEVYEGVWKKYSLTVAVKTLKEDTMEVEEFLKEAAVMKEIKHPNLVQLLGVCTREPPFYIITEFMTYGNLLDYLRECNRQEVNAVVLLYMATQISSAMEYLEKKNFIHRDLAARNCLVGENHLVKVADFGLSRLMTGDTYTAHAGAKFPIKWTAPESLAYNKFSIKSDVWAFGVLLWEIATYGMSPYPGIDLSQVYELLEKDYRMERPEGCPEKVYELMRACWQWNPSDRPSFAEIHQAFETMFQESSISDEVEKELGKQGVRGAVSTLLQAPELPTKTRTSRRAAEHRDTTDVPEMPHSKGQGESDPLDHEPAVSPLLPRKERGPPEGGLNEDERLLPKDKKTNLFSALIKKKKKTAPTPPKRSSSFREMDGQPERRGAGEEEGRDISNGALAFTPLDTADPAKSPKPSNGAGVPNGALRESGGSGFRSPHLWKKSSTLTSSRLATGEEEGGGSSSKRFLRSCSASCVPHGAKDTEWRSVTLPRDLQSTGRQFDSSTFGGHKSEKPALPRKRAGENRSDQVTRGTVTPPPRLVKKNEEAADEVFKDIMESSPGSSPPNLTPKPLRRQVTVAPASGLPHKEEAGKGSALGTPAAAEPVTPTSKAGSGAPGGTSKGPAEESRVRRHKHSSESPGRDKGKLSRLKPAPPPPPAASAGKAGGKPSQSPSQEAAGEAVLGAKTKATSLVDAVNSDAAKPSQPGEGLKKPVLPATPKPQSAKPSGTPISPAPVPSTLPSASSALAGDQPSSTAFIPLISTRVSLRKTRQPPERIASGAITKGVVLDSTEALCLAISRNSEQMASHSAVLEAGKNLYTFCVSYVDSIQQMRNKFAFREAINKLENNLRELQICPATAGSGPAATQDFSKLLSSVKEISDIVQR
Assay [4] has the same target. Particulars: at 10 µM.
Assay [5] addresses Tyrosine-protein kinase ABL2 (Homo sapiens) (UniProt P42684). The settings on record: at 1 µM.
The target is the same in assay [6]. Particulars: at 10 µM.
For assay [7], the target named is T3, Aurora kinase A (Homo sapiens) (UniProt O14965).
T3 sequence (whole entry): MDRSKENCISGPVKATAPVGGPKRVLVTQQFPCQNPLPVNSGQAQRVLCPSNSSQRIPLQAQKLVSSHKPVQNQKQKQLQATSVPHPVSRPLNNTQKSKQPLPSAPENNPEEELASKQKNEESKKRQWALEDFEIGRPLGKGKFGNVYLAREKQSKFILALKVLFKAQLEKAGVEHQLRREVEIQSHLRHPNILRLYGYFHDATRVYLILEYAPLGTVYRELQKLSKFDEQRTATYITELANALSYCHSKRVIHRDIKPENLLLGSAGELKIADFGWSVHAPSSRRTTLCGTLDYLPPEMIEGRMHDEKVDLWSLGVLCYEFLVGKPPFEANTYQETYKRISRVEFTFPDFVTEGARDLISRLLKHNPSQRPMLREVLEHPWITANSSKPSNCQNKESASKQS
The settings on record: at 1 µM.

Assay [8] concerns the target T3, Aurora kinase A (Homo sapiens). The settings on record: at 10 µM.
Assay [9] deals with Aurora kinase B (Homo sapiens) (UniProt Q96GD4). The settings on record: at 1 µM.
Chain of Aurora kinase B (Homo sapiens) (Q96GD4 whole entry): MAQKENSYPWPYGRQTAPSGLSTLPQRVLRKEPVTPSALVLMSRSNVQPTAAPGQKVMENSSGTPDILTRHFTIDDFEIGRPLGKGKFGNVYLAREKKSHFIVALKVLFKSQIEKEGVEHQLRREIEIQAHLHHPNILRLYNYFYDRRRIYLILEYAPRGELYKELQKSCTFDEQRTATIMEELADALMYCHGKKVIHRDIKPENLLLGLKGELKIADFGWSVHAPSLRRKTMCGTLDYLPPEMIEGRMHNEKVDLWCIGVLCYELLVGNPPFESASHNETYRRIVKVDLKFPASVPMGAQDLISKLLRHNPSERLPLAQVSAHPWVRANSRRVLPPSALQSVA
Assay [10] has the same target. The settings on record: at 10 µM.
Assay [11] concerns the target T4, Aurora kinase C (Homo sapiens) (UniProt Q9UQB9).
T4 sequence (whole entry): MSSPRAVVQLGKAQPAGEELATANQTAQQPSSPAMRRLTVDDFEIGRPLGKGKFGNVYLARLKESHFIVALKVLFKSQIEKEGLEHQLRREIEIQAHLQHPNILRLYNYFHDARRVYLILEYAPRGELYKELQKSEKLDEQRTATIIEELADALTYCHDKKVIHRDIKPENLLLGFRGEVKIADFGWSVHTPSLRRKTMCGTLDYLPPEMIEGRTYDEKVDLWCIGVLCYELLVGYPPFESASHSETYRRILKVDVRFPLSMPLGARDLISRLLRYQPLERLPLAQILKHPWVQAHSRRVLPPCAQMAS
Particulars: at 1 µM.

The target of assay [12] is T4, Aurora kinase C (Homo sapiens). Particulars: at 10 µM.
Assay [13] deals with Tyrosine-protein kinase receptor UFO (Homo sapiens) (UniProt P30530). The settings on record: at 1 µM.
Chain of Tyrosine-protein kinase receptor UFO (Homo sapiens) (P30530 whole entry): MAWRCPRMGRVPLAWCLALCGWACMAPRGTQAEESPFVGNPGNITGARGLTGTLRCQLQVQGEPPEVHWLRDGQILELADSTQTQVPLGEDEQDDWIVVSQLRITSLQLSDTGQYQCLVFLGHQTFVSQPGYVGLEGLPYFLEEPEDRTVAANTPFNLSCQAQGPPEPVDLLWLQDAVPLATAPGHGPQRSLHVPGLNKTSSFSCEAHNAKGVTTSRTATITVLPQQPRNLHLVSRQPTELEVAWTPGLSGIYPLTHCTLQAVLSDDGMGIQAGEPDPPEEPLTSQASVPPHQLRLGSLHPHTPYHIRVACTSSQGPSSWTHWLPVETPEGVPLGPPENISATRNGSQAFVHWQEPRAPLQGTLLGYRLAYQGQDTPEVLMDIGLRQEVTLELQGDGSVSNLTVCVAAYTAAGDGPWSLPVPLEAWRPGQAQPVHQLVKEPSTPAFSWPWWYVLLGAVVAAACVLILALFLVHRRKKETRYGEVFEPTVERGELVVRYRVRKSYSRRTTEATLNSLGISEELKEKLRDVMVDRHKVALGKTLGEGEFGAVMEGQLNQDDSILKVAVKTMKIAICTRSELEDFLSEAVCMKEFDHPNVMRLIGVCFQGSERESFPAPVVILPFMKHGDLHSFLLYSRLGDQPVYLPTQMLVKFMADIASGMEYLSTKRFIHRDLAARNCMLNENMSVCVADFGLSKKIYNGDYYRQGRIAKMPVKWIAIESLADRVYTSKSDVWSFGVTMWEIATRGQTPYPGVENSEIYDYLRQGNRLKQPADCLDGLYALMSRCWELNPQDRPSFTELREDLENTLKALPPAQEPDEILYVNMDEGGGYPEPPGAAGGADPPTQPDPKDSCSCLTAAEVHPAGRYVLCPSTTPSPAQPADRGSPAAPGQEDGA
Assay [14] has the same target. Particulars: at 10 µM.
In assay [15] the target is Protein-tyrosine kinase 6 (Homo sapiens) (UniProt Q13882). Particulars: at 1 µM.
Chain of Protein-tyrosine kinase 6 (Homo sapiens) (Q13882 whole entry, looked up): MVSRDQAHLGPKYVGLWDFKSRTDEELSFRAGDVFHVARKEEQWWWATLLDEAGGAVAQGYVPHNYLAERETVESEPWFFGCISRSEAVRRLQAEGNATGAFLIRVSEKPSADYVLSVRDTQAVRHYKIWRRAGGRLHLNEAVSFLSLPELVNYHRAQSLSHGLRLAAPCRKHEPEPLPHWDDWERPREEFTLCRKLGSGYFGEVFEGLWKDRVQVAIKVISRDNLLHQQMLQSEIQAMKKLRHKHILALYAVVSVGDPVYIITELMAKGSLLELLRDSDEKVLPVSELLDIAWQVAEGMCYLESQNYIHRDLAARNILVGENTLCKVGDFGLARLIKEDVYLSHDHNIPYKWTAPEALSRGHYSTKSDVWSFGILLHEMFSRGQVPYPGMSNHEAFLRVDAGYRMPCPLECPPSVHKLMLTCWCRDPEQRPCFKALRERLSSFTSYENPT
For assay [16] the target is unchanged. Particulars: at 10 µM.
The target in assay [17] is Tyrosine-protein kinase BTK (Homo sapiens) (UniProt Q06187). Particulars: at 1 µM.
Chain of Tyrosine-protein kinase BTK (Homo sapiens) (Q06187 whole entry): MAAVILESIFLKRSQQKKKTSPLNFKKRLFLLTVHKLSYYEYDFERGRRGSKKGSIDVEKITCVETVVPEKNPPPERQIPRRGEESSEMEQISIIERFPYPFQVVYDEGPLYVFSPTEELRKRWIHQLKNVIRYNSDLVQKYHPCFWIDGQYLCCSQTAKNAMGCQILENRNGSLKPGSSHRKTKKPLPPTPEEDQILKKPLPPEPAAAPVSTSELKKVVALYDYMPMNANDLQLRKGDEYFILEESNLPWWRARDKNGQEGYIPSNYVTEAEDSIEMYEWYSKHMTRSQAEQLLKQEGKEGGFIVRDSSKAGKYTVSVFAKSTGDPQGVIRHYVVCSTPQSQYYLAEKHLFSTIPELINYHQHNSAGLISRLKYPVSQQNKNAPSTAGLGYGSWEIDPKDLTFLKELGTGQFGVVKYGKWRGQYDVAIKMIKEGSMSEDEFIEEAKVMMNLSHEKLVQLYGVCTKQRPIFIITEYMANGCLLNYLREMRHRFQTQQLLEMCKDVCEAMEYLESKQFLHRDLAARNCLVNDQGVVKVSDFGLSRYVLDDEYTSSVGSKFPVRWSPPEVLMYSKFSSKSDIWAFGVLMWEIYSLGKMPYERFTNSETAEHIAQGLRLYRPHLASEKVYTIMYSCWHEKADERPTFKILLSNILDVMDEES
Assay [18] shares this target. The settings on record: at 10 µM.
Assay [19] deals with Tyrosine-protein kinase Blk (Homo sapiens) (UniProt P51451). The settings on record: at 1 µM.
Chain of Tyrosine-protein kinase Blk (Homo sapiens) (P51451 2-505 limits assumed): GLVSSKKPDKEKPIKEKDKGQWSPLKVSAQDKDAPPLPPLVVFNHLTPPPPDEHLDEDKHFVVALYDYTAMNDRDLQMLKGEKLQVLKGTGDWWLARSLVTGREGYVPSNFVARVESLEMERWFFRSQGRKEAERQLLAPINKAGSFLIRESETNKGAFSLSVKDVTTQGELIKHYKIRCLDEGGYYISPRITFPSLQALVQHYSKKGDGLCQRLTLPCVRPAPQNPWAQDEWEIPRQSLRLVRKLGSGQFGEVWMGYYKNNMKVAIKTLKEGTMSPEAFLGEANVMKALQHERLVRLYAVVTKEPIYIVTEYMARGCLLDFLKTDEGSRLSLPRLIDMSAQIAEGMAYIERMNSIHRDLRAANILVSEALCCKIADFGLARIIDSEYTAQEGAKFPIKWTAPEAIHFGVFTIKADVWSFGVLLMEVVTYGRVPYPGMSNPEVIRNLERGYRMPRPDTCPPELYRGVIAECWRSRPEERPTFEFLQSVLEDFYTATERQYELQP
Assay [20] shares this target. Particulars: at 10 µM.

Structures are written as SMILES.

With `COc1cc2ncnc(Nc3ccc(O)c(Br)c3)c2cc1OC`, the residual activity is 96% (inactive) in [1]; 82% in [2]; 64% in assay [3]; 13% in assay [4]; 76% in assay [5]; 22% in assay [6]. Further, the residual activity in assay [7] came out at 49%; in [8], 26%; in [9] it was 43%; in assay [10], 2%; in assay [11], 45%; in assay [12], 10%. Also, the residual activity came out at 36% in [13]; 17% in assay [14]; 18% in assay [15]; 1% in [16]; 80% in assay [17]; 33% in [18]. The residual activity came out at 21% in [19] and 3% in assay [20].
Turning to `CCOc1cc2ncnc(Nc3cccc(Br)c3)c2cc1OCC`, the residual activity in [1] is 104% (inactive); in assay [2], 115%; in [3], 48%; in assay [4], 5%; in [5], 36%; in assay [6], 4%. Further, the residual activity in assay [7] was found to be 55%; in assay [8], 46%; in assay [9] it was 56%; in assay [10], 7%; in assay [11], 98%; in assay [12] it was 52%. In addition, the residual activity was 66% in [13]; 31% in [14]; 18% in assay [15]; 2% in [16]; 72% in assay [17]; 28% in assay [18]. The residual activity turned out to be 17% in assay [19] and 3% in assay [20].
As for `c1ccc2c(-c3ccncc3)c[nH]c2c1`, the residual activity in [1] was 94% (inactive); in [2] it was 77%; in assay [3] it was 98%; in [4], 100%; in assay [5], 110%; in [6], 72%. Also, the residual activity in [7] was 99%; in [8] it was 76%; in assay [9], 92%; in assay [10] it was 70%; in assay [11], 66%; in assay [12] it was 46%. Moreover, the residual activity in [13] came to 81%; in assay [14], 75%; in assay [15], 95%; in assay [16], 75%; in [17], 99%; in [20], 107%.
In the case of `Cc1cc2ncc(-c3ccccc3)nc2cc1C`, the residual activity in assay [1] is 106% (inactive); in assay [2], 83%; in assay [3] it was 92%; in [4], 87%; in assay [5], 96%; in [6], 103%. The residual activity in assay [7] was 77%; in assay [8] it was 96%; in assay [9], 87%; in [10], 75%; in [11], 104%; in assay [12], 87%. Besides, the residual activity worked out at 100% in assay [13]; 88% in assay [14]; 103% in assay [15]; 101% in assay [16]; 94% in [17]; 105% in [18]. Also, in assay [20], the residual activity was 95%.
`Oc1n[nH]c2nnc(-c3c(-c4ccccc4)nn4ccccc34)cc12`: the residual activity was 107% (inactive) in assay [1]; 105% in [2]; 81% in assay [3]; 95% in [5]; 64% in assay [6]; 104% in assay [7]. The residual activity was 93% in [8]; 5% in assay [9]; 2% in [10]; 84% in assay [11]; 84% in assay [12]; 118% in assay [13]. For the same compound, the residual activity in assay [14] was 104%; in assay [15], 97%; in assay [16] it was 87%; in assay [17] it was 78%; in [18], 33%; in assay [19] it was 107%. For the same compound, the residual activity in assay [20] is 90%.
For the compound `CCC(=O)Nc1ccc2ncnc(Nc3cccc(Br)c3)c2c1`, the residual activity is 116% (inactive) in assay [1]; 108% in [2]; 90% in assay [3]; 89% in assay [4]; 96% in [5]; 72% in assay [6]. In addition, the residual activity in assay [7] was 73%; in assay [8], 127%; in [9], 101%; in assay [10], 67%; in assay [11] it was 94%; in [12], 80%. The residual activity stood at 83% in [13]; 80% in assay [14]; 80% in assay [15]; 60% in [16]; 95% in [17]; 78% in assay [18]. In addition, the residual activity in [19] was 112%; in assay [20] it was 80%.
For the compound `N#Cc1cnc2cnc(NCc3cccnc3)cc2c1Nc1ccc(F)c(Cl)c1`, the residual activity in assay [1] is 103% (inactive); in assay [2], 65%; in [3], 98%; in [4], 84%; in assay [5], 82%; in assay [6], 55%. Moreover, the residual activity in assay [7] is 31%; in assay [8], 24%; in [9], 3%; in assay [10], 1%; in [11], 71%; in [12], 54%. The residual activity in assay [13] was 19%; in assay [14], 22%; in assay [17] it was 70%; in assay [18], 58%; in assay [19], 4%; in assay [20], 3%.
Turning to `Cn1nc2c3c(cccc31)C(=O)c1ccccc1-2`, the residual activity is 102% (inactive) in assay [1]; 29% in assay [2]; 101% in [3]; 70% in assay [4]; 102% in assay [5]; 86% in assay [6]. The residual activity in [7] is 79%; in assay [8], 74%; in [9], 75%; in assay [10] it was 6%; in assay [11], 72%; in assay [12], 58%. In addition, the residual activity came out at 90% in assay [13]; 63% in assay [14]; 103% in assay [15]; 94% in [17]; 76% in assay [18]; 111% in [19]. The residual activity in assay [20] was found to be 91%.

For the origin of these results see ChEMBL document CHEMBL2218924, “A broad activity screen in support of a chemogenomic map for kinase signalling research and drug discovery” (Biochem J, 2013).
